The values that follow come from PubChem BioAssay (EPA / NIEHS).

Assay [1] is described as follows: ATG_E_Box_CIS: Attagene CIS-FACTORIAL HepG2 Assay for human Enhancer Box (E-box) (AID 2282936). Particulars: HepG2 E-box cis-reporter transcription, actives raise or lower the signal. The method, boiled down: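 In this cell-based setup, HepG2 cells bearing transfected promoter-driven reporter units were exposed to chemicals for 24 h; reporter transcripts were amplified, 6-FAM-labelled, cut with HpaI and sized by capillary electrophoresis.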

The nature of assay [2]: ATG_M_61_CIS: Attagene CIS-FACTORIAL HepG2 Assay for M61 Transcription Factor (Internal Marker) (AID 2282937). The settings on record: HepG2 Attagene CIS-FACTORIAL M61 internal marker reporter; actives raise or lower the signal. The method, boiled down:
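Transfect HepG2 with MRTUs; dose 24 h; isolate RNA; reverse-transcribe with DNase I treatment; PCR-amplify, FAM-label and cut with HpaI for 2 h at 37 C; resolve by CE. Bidirectional fitting against DMSO.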

The nature of assay [3]: ATG_EGR_CIS: Attagene CIS-FACTORIAL HepG2 Assay for human Early Growth Response 1 (EGR1) (AID 2282938). Particulars: HepG2 Attagene CIS-FACTORIAL EGR reporter mRNA; actives raise or lower the signal. Summed up: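 After a 24 h treatment of transiently transfected HepG2 cells, total RNA was reverse-transcribed and reporter sequences PCR-amplified, labelled and run on capillary electrophoresis. Reporters sit under cis-regulatory promoters sensing endogenous factors.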

Assay [4] in a line: ATG_M_19_CIS: Attagene CIS-FACTORIAL HepG2 Assay for M19 Transcription Factor (Internal Marker) (AID 2282939). The settings on record: HepG2 Attagene CIS-FACTORIAL M19 internal marker reporter; actives raise or lower the signal. The method, boiled down:
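Signals come from fluorescence of labelled reporter-specific PCR fragments resolved by capillary electrophoresis, following 24 h treatment of HepG2 cells transfected with cis-promoter reporter units; activity was fitted in both directions relative to DMSO.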

A short description of assay [5]: ATG_Ets_CIS: Attagene CIS-FACTORIAL HepG2 Assay for human Erythroblast Transformation Specific (ETS) (AID 2282941). The settings on record: HepG2 ETS cis-reporter transcription, actives raise or lower the signal. Summed up:
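RT-PCR/capillary electrophoresis fluorescence read-out of reporter mRNA; HepG2 transient multi-reporter transfection; 24 h compound exposure; gain or loss of signal fitted bidirectionally relative to DMSO.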

In assay [6] the target is Hepatocyte nuclear factor 3-beta (Homo sapiens) (UniProt Q9Y261). The assay can be described thus: ATG_FoxA2_CIS: Attagene CIS-FACTORIAL HepG2 Assay for human Forkhead box A2 (FOXA2) (AID 2282942). The settings on record: HepG2 cis-reporter transcription factor activity, 24 h; actives raise or lower the signal. Summed up:
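24 h dosing of HepG2 bearing cis-reporter constructs; mRNA readout by RT-PCR/CE fluorescence; bidirectional fit, DMSO baseline.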

Assay [7] is described as follows: ATG_FoxO_CIS: Attagene CIS-FACTORIAL HepG2 Assay for human Forkhead box O (FoxO) (AID 2282943). The settings on record: HepG2 Attagene cis-reporter, FoxO element, mRNA; actives raise or lower the signal. Summed up: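 Read-out: fluorescence of 6-FAM-labelled reporter cDNA fragments resolved by capillary electrophoresis. Transiently transfected HepG2 cells were dosed for 24 h; activity fitted in both directions relative to DMSO controls.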

A short description of assay [8]: ATG_GATA_CIS: Attagene CIS-FACTORIAL HepG2 Assay for human GATA Binding Protein (AID 2282944). The settings on record: HepG2 GATA cis-element reporter, Attagene multiplex mRNA; actives raise or lower the signal. Summed up: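 After transfecting HepG2 cells with multiple cis-regulated reporter units, chemicals are dosed for 24 h; isolated RNA undergoes RT-PCR and fluorescent labeling before capillary electrophoresis, with activity expressed against DMSO.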

The nature of assay [9]: ATG_GLI_CIS: Attagene CIS-FACTORIAL HepG2 Assay for human Zinc Finger Protein GLI1 (AID 2282945). The settings on record: HepG2, Attagene cis-factorial reporter mRNA, GLI element; actives raise or lower the signal. Summed up: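 Transiently transfected HepG2 cells report endogenous transcription factor activity via cis-element-driven reporter units. After 24 h compound exposure, reporter mRNA was measured by RT-PCR with capillary electrophoresis; bidirectional fitting against DMSO baseline.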

Assay [10] in a line: ATG_GRE_CIS: Attagene CIS-FACTORIAL HepG2 Assay for human Glucocorticoid Response Elements (GRE) (AID 2282947). The settings on record: HepG2 GRE cis-reporter, Attagene multiplex mRNA; actives raise or lower the signal. The method, boiled down: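 Fluorescence intensity of reporter-specific cDNA fragments, separated by capillary electrophoresis, provides the signal. Constructs carry cis-regulating promoters in transiently transfected HepG2 liver cells; 24 h incubation; fitting is bidirectional against DMSO.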

The nature of assay [11]: ATG_ISRE_CIS: Attagene CIS-FACTORIAL HepG2 Assay for human Interferon Regulatory Factor 1 (IRF1) binding to an Interferon-Stimulated Response Element (ISRE) (AID 2282948). The settings on record: HepG2 ISRE cis-reporter (Attagene), mRNA transcription readout; actives raise or lower the signal. Summed up: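 Read-out: fluorescent RT-PCR products resolved by capillary electrophoresis, reporting endogenous transcription factor activity via ISRE-driven reporter mRNA in transfected HepG2 cells dosed for 24 h; gain or loss fitted relative to DMSO.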

Assay [12] is described as follows: ATG_M_32_CIS: Attagene CIS-FACTORIAL HepG2 Assay for M32 Transcription Factor (Internal Marker) (AID 2282949).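 Also: background control marker of the multiplexed CIS panel rather than a real target.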 Particulars: HepG2 Attagene cis-factorial M32 reporter, mRNA; actives raise or lower the signal. The method, boiled down: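 HepG2 transfectants (cis-regulated reporter transcription units) dosed 24 h. Reporter mRNA by RT-PCR plus CE, analysed as gain or loss relative to DMSO.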

Assay [13] can be described thus: ATG_M_06_CIS: Attagene CIS-FACTORIAL HepG2 Assay for M06 Transcription Factor (Internal Marker) (AID 2282950). Particulars: HepG2 Attagene CIS-FACTORIAL M06 internal marker reporter; actives raise or lower the signal. The method, boiled down: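 HepG2 liver cells, 24 h exposure. Reporter transcripts from transfected cis-element constructs quantified by RT-PCR/capillary electrophoresis fluorescence. Bidirectional curve fit against DMSO.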

Assay [14] has as its target Hypoxia-inducible factor 1-alpha (Homo sapiens) (UniProt Q16665). The assay can be described thus: ATG_HIF1a_CIS: Attagene CIS-FACTORIAL HepG2 Assay for human Hypoxia Inducible Factor 1 (HIF1A) (AID 2282951). The settings on record: HepG2 Attagene cis-factorial HIF1a reporter transcription; actives raise or lower the signal. Summed up:
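After 24 h chemical exposure of reporter-transfected HepG2 cells, reporter cDNA was PCR-amplified, labelled by 6-FAM primer extension (2 min 95 C, 20 s 68 C, 10 min 72 C), HpaI-cut (2 h, 37 C) and analysed by CE.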

Assay [15] concerns the target Hepatocyte nuclear factor 6 (Homo sapiens) (UniProt Q9UBC0). The assay can be described thus: ATG_HNF6_CIS: Attagene CIS-FACTORIAL HepG2 Assay for human Hepatocyte Nuclear Factor 6 (HNF6) (AID 2282952). Particulars: HepG2 Attagene cis-factorial HNF6 reporter transcription; actives raise or lower the signal. Summed up:
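Endogenous factor activity read in transiently transfected HepG2 via promoter-regulated reporter transcripts. RNA harvested 24 h post-dosing, reverse-transcribed, PCR-amplified, FAM-labelled, HpaI-digested and resolved by capillary electrophoresis; fitted in both directions against DMSO.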

A short description of assay [16]: ATG_MRE_CIS: Attagene CIS-FACTORIAL HepG2 Assay for human Metal Responsive Element (MRE) (AID 2282954). Particulars: HepG2 MRE cis-reporter transcription, Attagene multiplex; actives raise or lower the signal. The method, boiled down:
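Measured here is mRNA induction from an MRE cis-element reporter in HepG2 after 24 h, quantified by fluorescence of labelled RT-PCR products on capillary electrophoresis; gain- and loss-of-signal fits use DMSO as baseline.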

A short description of assay [17]: ATG_PBREM_CIS: Attagene CIS-FACTORIAL HepG2 Assay for human Phenobarbital-responsive Enhancer Module (PBREM) (AID 2282955). Particulars: HepG2 PBREM cis-reporter, Attagene multiplexed transcription; actives raise or lower the signal. The method, boiled down: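 Measures endogenous factor action on a phenobarbital-responsive enhancer module. HepG2 transiently carrying cis reporters, 24 h treatment, mRNA read-out by RT-PCR plus capillary electrophoresis.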

Assay [18] has as its target Heat shock factor protein 1 (Homo sapiens) (UniProt Q00613). The assay can be described thus: ATG_HSE_CIS: Attagene CIS-FACTORIAL HepG2 Assay for human Heat Shock Transcription Factor 1 (HSE) (AID 2282953). Particulars: HepG2 HSE cis-reporter, Attagene RNA transcription; actives raise or lower the signal. Summed up: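 Endogenous transcription factor activity captured via cis-promoter reporter units transfected into HepG2; treatment lasted 24 h. Fluorescence intensity of reporter fragments analysed with bidirectional curve fitting, DMSO baseline.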

The source made the active and inactive calls. The calls were made as follows: active = hit-call score of the fitted dose curve at least 0.9, where 1 is the maximum; inactive = score below 0.9.

Sequence of Hypoxia-inducible factor 1-alpha (Homo sapiens) (Q16665 whole entry, looked up): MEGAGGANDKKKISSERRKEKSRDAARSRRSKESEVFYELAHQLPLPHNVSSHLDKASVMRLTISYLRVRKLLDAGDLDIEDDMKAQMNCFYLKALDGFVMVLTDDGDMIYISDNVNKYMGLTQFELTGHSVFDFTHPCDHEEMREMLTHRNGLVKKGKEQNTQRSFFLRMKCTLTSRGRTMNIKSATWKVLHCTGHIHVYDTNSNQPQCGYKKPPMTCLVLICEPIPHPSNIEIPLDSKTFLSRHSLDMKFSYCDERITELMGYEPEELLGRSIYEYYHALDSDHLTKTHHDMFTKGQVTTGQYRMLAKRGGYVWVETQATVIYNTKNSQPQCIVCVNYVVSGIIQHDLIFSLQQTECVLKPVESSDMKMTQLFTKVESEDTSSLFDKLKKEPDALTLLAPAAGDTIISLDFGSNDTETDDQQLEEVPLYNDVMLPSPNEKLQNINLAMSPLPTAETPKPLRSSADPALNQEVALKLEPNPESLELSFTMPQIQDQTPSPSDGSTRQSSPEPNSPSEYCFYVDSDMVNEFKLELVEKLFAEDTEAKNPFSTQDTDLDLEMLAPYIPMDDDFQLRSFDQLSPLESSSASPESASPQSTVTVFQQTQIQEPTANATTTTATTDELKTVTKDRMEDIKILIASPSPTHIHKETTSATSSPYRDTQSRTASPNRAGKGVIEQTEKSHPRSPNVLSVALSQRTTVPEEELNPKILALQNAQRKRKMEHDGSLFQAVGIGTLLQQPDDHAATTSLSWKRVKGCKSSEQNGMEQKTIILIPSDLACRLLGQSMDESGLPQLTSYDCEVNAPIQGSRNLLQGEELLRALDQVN
Sequence of Hepatocyte nuclear factor 3-beta (Homo sapiens) (Q9Y261 whole entry, looked up): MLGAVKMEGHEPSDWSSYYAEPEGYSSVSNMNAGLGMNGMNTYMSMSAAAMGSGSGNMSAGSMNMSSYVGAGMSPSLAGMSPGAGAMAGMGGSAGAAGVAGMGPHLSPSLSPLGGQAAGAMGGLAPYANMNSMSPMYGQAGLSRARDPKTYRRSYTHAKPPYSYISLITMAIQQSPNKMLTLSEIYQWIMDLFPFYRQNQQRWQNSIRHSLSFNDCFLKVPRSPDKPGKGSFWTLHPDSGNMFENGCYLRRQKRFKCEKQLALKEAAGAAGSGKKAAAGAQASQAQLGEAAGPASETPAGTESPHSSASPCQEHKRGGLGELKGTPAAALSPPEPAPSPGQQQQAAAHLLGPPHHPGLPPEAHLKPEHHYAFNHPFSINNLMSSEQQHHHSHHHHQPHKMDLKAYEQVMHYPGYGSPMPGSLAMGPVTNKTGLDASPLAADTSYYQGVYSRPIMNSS
Sequence of Heat shock factor protein 1 (Homo sapiens) (Q00613 whole entry, looked up, the tested form may be a part): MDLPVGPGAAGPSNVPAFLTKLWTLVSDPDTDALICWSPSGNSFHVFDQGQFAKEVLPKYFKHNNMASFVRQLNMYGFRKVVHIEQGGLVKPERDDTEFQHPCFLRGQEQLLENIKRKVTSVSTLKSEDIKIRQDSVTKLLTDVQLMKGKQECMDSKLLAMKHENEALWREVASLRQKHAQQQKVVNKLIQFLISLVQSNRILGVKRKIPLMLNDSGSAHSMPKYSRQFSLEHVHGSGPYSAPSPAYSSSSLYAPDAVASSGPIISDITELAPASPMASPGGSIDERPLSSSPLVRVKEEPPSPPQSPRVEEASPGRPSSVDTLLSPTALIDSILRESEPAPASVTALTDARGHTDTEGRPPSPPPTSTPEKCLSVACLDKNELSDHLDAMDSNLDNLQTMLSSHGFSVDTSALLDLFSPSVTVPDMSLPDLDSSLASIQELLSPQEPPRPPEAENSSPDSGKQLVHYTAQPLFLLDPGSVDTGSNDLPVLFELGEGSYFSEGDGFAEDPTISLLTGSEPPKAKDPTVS
Sequence of Hepatocyte nuclear factor 6 (Homo sapiens) (Q9UBC0 whole entry, looked up): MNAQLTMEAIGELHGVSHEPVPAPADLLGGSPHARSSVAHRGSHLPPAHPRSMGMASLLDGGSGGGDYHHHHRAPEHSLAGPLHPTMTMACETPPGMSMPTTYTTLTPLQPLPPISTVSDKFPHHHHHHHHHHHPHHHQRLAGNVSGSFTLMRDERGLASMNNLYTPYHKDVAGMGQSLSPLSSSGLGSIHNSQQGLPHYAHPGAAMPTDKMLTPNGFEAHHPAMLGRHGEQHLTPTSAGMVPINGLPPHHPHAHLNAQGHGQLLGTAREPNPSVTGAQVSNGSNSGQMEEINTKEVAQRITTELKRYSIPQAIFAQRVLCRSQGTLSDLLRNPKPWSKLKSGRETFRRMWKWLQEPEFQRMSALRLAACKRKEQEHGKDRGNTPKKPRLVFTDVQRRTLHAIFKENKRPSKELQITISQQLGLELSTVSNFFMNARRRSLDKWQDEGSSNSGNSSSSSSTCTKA

Regarding `O=C1CCCCCCCCCCOCCCCO1`, the outcome in assay [1], in assay [2], in [3], in assay [4], in assay [5] and in [6] was inactive. Besides, the result in [7], in assay [8], in [9], in [10], in assay [11] and in assay [12] was inactive. Besides, the outcome in assay [13], in assay [15] and in assay [17] was inactive. For the same compound, the results for the AC50 in assay [14] and in assay [16] were 179 µM (active) and 180 µM (active), respectively.

Consider `CC1(C)[C@@H]2CC[C@@]1(C)[C@H](O)C2`, for which the outcome in assay [1], in [2], in assay [3], in assay [4], in assay [5] and in [6] was inactive. Further, the compound was classed as inactive in [7], in [8], in assay [9], in [10], in [11] and in assay [12]. The compound was classed as inactive in assay [13], in assay [15], in assay [18], in assay [16] and in [17]. Besides, the AC50 (usually the concentration giving half of the maximal activity seen) in [14] is 100 µM (active).

Take `CC(C)[C@H]1CC[C@@H](C)CC1=O`: the outcome in assay [1], in [2], in assay [3], in assay [4], in [5] and in assay [6] was inactive. The compound was called inactive in assay [7], in assay [8], in assay [9], in assay [11], in [12] and in assay [13]. Moreover, the call in [14], in [15], in [18] and in assay [16] was inactive.

Consider `O=C1CCCCCCCCCCCCCCO1`, for which the result in [1], in [2], in assay [3], in assay [4], in assay [5] and in assay [6] was inactive. For the same compound, the result in assay [7], in assay [8], in assay [9], in assay [10], in assay [11] and in [12] was inactive. The result in [13], in [14], in assay [15], in assay [18] and in assay [16] was inactive.

`c1ccc2[nH]ccc2c1`: the result in [1], in [2], in assay [3], in [4], in assay [5] and in [6] was inactive. Further, the outcome in assay [7], in assay [8], in assay [9], in assay [10], in assay [11] and in assay [13] was inactive. The outcome in [14], in assay [15], in [18] and in assay [16] was inactive.

On to `FC1(F)C(F)(F)C(F)(F)C2(F)C(F)(C1(F)F)C(F)(F)C(F)(F)C1(F)C(F)(F)C(F)(F)C(F)(F)C(F)(F)C12F` (centres undefined), for which the outcome in assay [1], in assay [2], in [3], in assay [4], in assay [5] and in assay [6] was inactive. Also, the outcome in assay [7], in assay [8], in [9], in assay [10], in assay [11] and in assay [12] was inactive. The outcome in [13], in assay [14], in [15], in assay [18], in [16] and in [17] was inactive.

Regarding `S=C(S)NCCNC(=S)S`, the outcome in assay [1], in assay [2], in assay [3], in assay [4], in assay [5] and in [6] was inactive. The outcome in [7], in assay [8], in assay [9], in assay [10], in [11] and in assay [12] was inactive. The compound was classed as inactive in assay [13], in [14], in assay [15], in assay [18] and in assay [16].

For `C=CCOc1nc(OCC=C)nc(OCC=C)n1`, the outcome in [1], in assay [2], in assay [3], in assay [4], in [5] and in [6] was inactive. Further, the compound was called inactive in assay [7], in assay [8], in assay [9], in assay [10], in [11] and in assay [14]. Besides, the compound was classed as inactive in assay [15], in assay [18] and in assay [16].
